Screening data: PubChem, National Center for Advancing Translational Sciences (NCATS)
In the library only some 18% were active in any assay of this set; here they are far more common.
KAT2A inh: qHTS Assay for Inhibitors of GCN5L2; Histone acetyltransferase KAT2A (Homo sapiens), Q92830; GCN5L2 HAT assay, ThioGlo1 CoA-SH fluorescence; Potency, µM (series often up to 58.9 µM), for inactives: top-dose activity change, negative = inhibition, most hits filed as inhibitors; 390,000 tested, 0.21% active; AID 504327, 2011
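Fluorescence readout, Ex340nm/Em540nm: ThioGlo1 (50uM final) reacts with free CoA thiol released as 20nM GCN5L2 acetylates H3(1-25) peptide (75uM) using acetyl-CoA (70uM). Compound and enzyme sat 15 min beforehand; 20 min room-temperature reaction.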
VDR inhibitor: Inhibitors of the vitamin D receptor (VDR): qHTS; Vitamin D3 receptor (Homo sapiens), P11473; VDR-SRC2-3 peptide fluorescence polarization, 2 h; Potency, µM, for inactives: max response, negative = inhibition, usual class: inhibitors; AID 504847, 2011; 400,000 tested, 0.93% active
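Signal is fluorescence polarization, reporting how far test compounds block the interaction of VDR with the SRC2-3 coregulator peptide after a 2 h room-temperature incubation.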
DT40 TDP1 no CPT: qHTS for Inhibitors of human tyrosyl-DNA phosphodiesterase 1 (TDP1): qHTS in cells in absence of CPT; DT40 Tdp1-/- hTDP1 cells, no CPT, ATP luminescence, 48 h; Potency, µM (doses to about 46.2 µM), without a hit: at the highest dose activity change, negative = growth inhibition, hits mostly inhibitors; 420,000 tested, 15% active; AID 686978, 2013; note: nearly all actives have a fitted effect of over 55% in size
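Growth of hTDP1-complemented DT40 Tdp1-knockout cells is measured by ATP luminescence after at least 48 hr compound exposure at 37 °C, with DMSO substituting for the 20 nM CPT used in the parallel screen.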
TDP1 inh: qHTS Assay for Inhibitors of Tyrosyl-DNA Phosphodiesterase (TDP1). recombinant TDP1, AlphaScreen DNA substrate cleavage. Potency, µM (top dose mostly 130 µM), for the others: top-dose activity change, negative = inhibition, actives largely listed as inhibitors. 350,000 tested, 0.28% active. Tyrosyl-DNA phosphodiesterase 1 (Homo sapiens), Q9NUW8; note: nearly all actives have a fitted effect of over 40% in size
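Compounds were preincubated with Tdp1 (1 nM final) for 15 min at room temperature before substrate (15 nM final) started a 5 min reaction; beads (10 ug/ml final) were then added for 10 min before AlphaScreen detection.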
PLK1 PBD inh: qHTS for Inhibitors of PLK1-PDB (polo-like kinase 1 - polo-box domain): Primary Screen. Plk1 PBD binding of FITC phosphopeptide, fluorescence polarization. Serine/threonine-protein kinase PLK1 (Homo sapiens), P53350. Potency, µM, for the others: max response, negative = inhibition, most hits filed as inhibitors. 360,000 tested, 2.8% active. AID 720504, 2013; note: series mostly up to about 57 µM; nearly all actives have a fitted effect of over 65% in size
TDP1 cell CPT: qHTS for Inhibitors of human tyrosyl-DNA phosphodiesterase 1 (TDP1): qHTS in cells in presence of CPT; 420,000 tested, 12% active; Potency, µM (doses to about 46.2 µM), for the others: top-dose activity change, negative = growth inhibition, usual class: inhibitors; chicken DT40 Tdp1-/-;hTDP1 cells + 20 nM CPT, ATP luminescence, 48 h; note: nearly all actives have a fitted effect of over 55% in size
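Cell growth measured by CellTiter-Glo luminescence after a minimum 48 h, 37 C compound exposure with 20 nM CPT in Tdp1-knockout DT40 cells stably expressing hTDP1, seeded 400/well; qHTS titration format.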
The depositor's hits bear a star; ? = inconclusive; nt = not tested or not shown; [ ] = remark or other dose. Calls come from the whole dose curve; as a rule, active = well fitted curve in the direction sought with a large enough effect; inconclusive = small, poorly fitted or top-dose-only effect, or another doubt; inactive = no such curve, though single readings can be large; an effect the other way counts as inactive or inconclusive. % is set by controls: 0 for no effect and ±100 for the full control effect; potency is the fitted concentration of half-maximal effect.

SMILES | KAT2A inh | VDR inhibitor | DT40 TDP1 no CPT | TDP1 inh | PLK1 PBD inh | TDP1 cell CPT
CC(=O)N1CCN(C(=O)c2cccc(S(=O)(=O)N3CCN(c4ccc(F)cc4)CC3)c2)CC1 | -1% | -5% | -14% | nt | -5% | -27%
CN(C(=O)Nc1cnc2ccccc2c1)c1ccccc1 | 0% | 2% | 2% | -8% | -3% | 5%
Cc1ccc(S(=O)(=O)Nc2cc(Br)cc3cccnc23)cc1 | nt | 1% | nt | -2% | nt | nt
Cc1ccc(-c2nc3c4ccccc4ccn3c2CN2CCCCC2)cc1 | -9% | 0% | 23µM* | nt | -8% | 23µM*
O=C(COc1ccc(Br)cc1F)NC1CC1 | -4% | 7% | ? | 0% | 1% | ?
CC(C)n1c(=O)[nH]c2ccccc21 | -7% | 8% | -30% | 1% | -6% | -11%
COc1ccccc1NC(=O)C1=C(C)Nc2nc(SCc3ccccc3F)nn2C1c1cccnc1 (centres undefined) | -12% | -26% | 10µM* | 9% | nt | 15µM*
CC(C)n1ncc2c(C(=O)O)cc(C3CC3)nc21 | -5% | ? | 4% | 6% | 30µM* | ?
COc1cc(CC(=O)OCC(=O)N(C)C2CCCCC2)cc(OC)c1OC | 1% | -17% | 21µM* | 0% | -7% | ?
COc1cccc(CNC(=O)c2ccc(CS(=O)(=O)Cc3ccccc3C)o2)c1 | 0% | 6% | 23µM* | 1% | -5% | 29µM*
Cc1ccc(C)c(NC(=O)C2CCCN2S(=O)(=O)c2ccc3c(c2)CCCC(=O)N3)c1 (centres undefined) | 19% | -2% | ? | 3% | nt | ?
O=C(O)c1cccc(CN2C(=O)SC(Nc3cccc4ccccc34)C2=O)c1 (centres undefined) | 14µM* | -16% | 9% | 0% | ? | 14%
CCOC(=O)c1ccc(N=c2sc(C(=O)OC)cc(=O)n2CCCN2CCOCC2)cc1 | -16% | ? | 15µM* | 7% | -9% | 15µM*
O=C(NCCCN1CCCC1=O)c1c(O)nc2sccn2c1=O | 1% | -9% | 0% | 1% | -1% | 4%
Cc1ccc(NS(=O)(=O)c2cc3c4c(c2)CC(=O)N4CCC3)cc1C | -7% | 13% | -5% | 2% | -3% | 13µM*
O=C1c2ccccc2C(=O)N1CCSc1nncs1 | -8% | 19% | 6% | 3% | -3% | 6%
CCc1cc(CNC(=O)CCc2nnc(CCCc3ccccc3)o2)on1 | -1% | 9% | 8% | 4% | 3% | 5%
O=S(=O)(c1ccccc1)N1CCC2(CCCN(Cc3ccccc3)C2)CC1 | 2% | 10% | ? | nt | nt | 14%
Cc1ccc(NC(=O)[C@@H](NC(=O)c2cccc(S(=O)(=O)N3CCOCC3)c2)C(C)C)cc1C | -7% | -6% | 12µM* | 0% | -4% | ?
Cc1sc2ncnc(SCC(=O)c3ccc4c(c3)OCCO4)c2c1-c1ccccc1 | -7% | 7% | 9.2µM* | -3% | -1% | 6.5µM*
Cc1ccc(OCC(=O)Nc2oc(-c3ccccc3)c(-c3ccccc3)c2C#N)cc1 | nt | 6% | 16µM* | nt | -17% | 21µM*
CC(OC(=O)c1nc(Cl)ccc1Cl)C(=O)Nc1ccc2c(c1)OCCO2 (centres undefined) | -12% | -7% | -21% | -10% | -5% | -3%
CC1CCN(S(=O)(=O)c2ccc3c(ccc(=O)n3CC(=O)NCc3ccc(Cl)cc3)c2)CC1 | 1% | 13% | ? | -1% | nt | ?
